Test results: article PMC12136788
Positions count from the first letter of the chain named. Over roughly 24,000 sequences, “enrichment r” has its median near 0.99; the highest 2% begin near 3.7. The list comes from a sample in which the highest values are over-represented; it also holds similar and randomly drawn sequences.

B1: chr9:74900086:74900087:+_ENSMUSG00000007656_ENSMUST00000169492|mus_mus|motif|central (ssRNA)
RNA: GGGAGUUCUACAGUCCGACGAUCUUGUCCCAAGUGAGGAUACCUUGCCUUUAACUUUGCUUCUUCAGCUUUCUCUGGACGGGUUACUUUAUCUUCCAUUUCCUUUUGCUCCUCCGCAGACGCUGCCUCGGGGACUUCCGCGGACAACAGAGGAUUGAGCAUCA
B2: chr3:139236485:139236486:-_ENSG00000114115_ENST00000232219|hu_mus|FALSE|FALSE (ssRNA)
RNA: GGGAGUUCUACAGUCCGACGAUCCUGAAGACCAAGGUUAUCUCCUCGGGCUGUUCGGGCUGCUCAGUGUACUUUCUUAAACACUUGCUUGCAGAUCACACCCUCAGCUCUCAUUUCCAGGUGAAGUUCAUCACCCUCGAUCCACAACAGAGGAUUGAGCAUCA
B3: 133975656_133975776_5164_3pUTR_ENSG00000205060_ENST00000378509|human|control|control (ssRNA)
RNA: GGGAGUUCUACAGUCCGACGAUCCAUUUCUCUGUCCGUUUAGGUCAAUGCCAACUGGUCCACCAGUGAACAUGUCCACCGGCCCUGAGCUAACUCAUUGGUUUAUUAUUCCUGACCUAAGGUGUUUUACUUCCCCUCUCCAUACAACAGAGGAUUGAGCAUCA
B4: chr1:39494447:39494448:+_ENSG00000168653_ENST00000372967|hu_mus|hu_hu_hu_mus_False|18_98 (ssRNA)
RNA: GGGAGUUCUACAGUCCGACGAUCGCACCGAGCGGCGAUCUUGUAGGGCUGUUCUGCGCUUAGGAACAUAAAGUGCCGGUCCAGGCUGAUGCCCAGCUUUUUCUGUAUGUCAAGGAAAGGCAUGGCCCUGCAGUGCCCUUGUCACAACAGAGGAUUGAGCAUCA
B5: chr20:43533646:43533647:+_ENSG00000166913_ENST00000353703|hu_hu|motif|central (ssRNA)
RNA: GGGAGUUCUACAGUCCGACGAUCGAAAUUUAGUGCCAGACCAAGACGAAUUGGGUGUGUAGGCUGCAUUUCUUUCUUACGGAUUUCAAAUGCUUCCUGGUAAGCCUGCUGGGAGUUCGACACAGUGGUUUGUUUGUUGUCUCCCAACAGAGGAUUGAGCAUCA
B6: chr11:77340908:77340909:-_ENSG00000074201_ENST00000525064|hu_hu|hu_hu_hu_mus_True|8_8 (ssRNA)
RNA: GGGAGUUCUACAGUCCGACGAUCGUUUGGAUCCCUGGACACCGCAUGUAAACUAAUGGUGGGGUAUUCCAGUGAGAAUCCUAAUCCCGAACCAUCUAACCAGGACAGGCGGCUCUCCGCGAUGUAAAGGGUACCAGUGCCGAGCAACAGAGGAUUGAGCAUCA
B7: 135097835_135097955_579_3pUTR_ENSMUSG00000040731_ENSMUST00000036125|mouse|control|control (ssRNA)
RNA: GGGAGUUCUACAGUCCGACGAUCAAGUCCAUGUUGGAGCCACGCAGAGGAGGGCCAUCUCGAAAGCGACUCCCCAUUGGAGGGCCUGCUCGCCGGUCCCCAGGGCGACUGCCCCCCCUACCCCCUAAGAAGUCAUCCCUGUAGCAACAGAGGAUUGAGCAUCA
B8: chr12:493273:493274:-_ENSG00000073614_ENST00000399788|hu_mus|hu_hu_hu_mus_False|48_58 (ssRNA)
RNA: GGGAGUUCUACAGUCCGACGAUCUUUUCUCUCCACCACAGGGAUCUUCAAUGUAGAUCCUUGAAGUUCCCAAAAUUUUGCUAGUUGAUCCAAGAAAUCCAAUCUUACUCUAGUCAUUGCCUCAAGUUCAUUCAGGCGCUGGACCAACAGAGGAUUGAGCAUCA
B9: chr2:73656703:73656704:-_ENSMUSG00000027104_ENSMUST00000100009|mus_hu|FALSE|FALSE (ssRNA)
RNA: GGGAGUUCUACAGUCCGACGAUCAAGAAAUGGAAGUGGGAAGAAAGAUUCAGUAACACCCCCAUUUAUUAAAACACCAGCAAAUUAAAAGUGAAAUAAAUCACAAUGAAUUAUAAUACAAUUUACACAUUGAGCACAGAAAAACAACAGAGGAUUGAGCAUCA
B10: 36138064_36138184_3590_3pUTR_ENSG00000100320_ENST00000405409|human|control|control (ssRNA)
RNA: GGGAGUUCUACAGUCCGACGAUCAAAGCAAAAGCAAAAUCCUCCCUGCCCCCAUUCCCUAGAACUGUGAAAGCCCGCAUCCCAUUCCCCGCUCCUCUAACUAAAAUAUUUAUAUACAUACAACAAAAAUUGUCUUAACAGCAACAACAGAGGAUUGAGCAUCA
B11: chr18:9954606:9954607:+_ENSG00000101558_ENST00000400000|hu_mus|FALSE|FALSE (ssRNA)
RNA: GGGAGUUCUACAGUCCGACGAUCCCAUUUCCCCCACAGAAAACCUCUUGGCAUUUCCUGAAUGAGUGGGAUUAGCAAUCUAAAUAAAUCAUAUUUCAAGAGGUAACAGCAACAGAUAAAAUUUAAAGGAAUUAUUAAAAUAACCAACAGAGGAUUGAGCAUCA
B12: 54572216_54573035_2393_CDS_ENSG00000067248_ENST00000251636|human|control|control (ssRNA)
RNA: GGGAGUUCUACAGUCCGACGAUCAUCUUCAAGAUGAAAAACCUCAACAGGAUAACUUCUUCCUGAAAUUCUGAGAAUGGGGCAGUGUGUGAAAUAUGUAGAAAAUUUUUCGCUGUCCACAGUGGCACUCAUUAGAAUCAAGUGCAACAGAGGAUUGAGCAUCA
B13: chr19:16212804:16212805:+_ENSG00000167460_ENST00000300933|hu_mus|hu_hu_hu_mus_False|48_58 (ssRNA)
RNA: GGGAGUUCUACAGUCCGACGAUCAACAAUUCUGGAGUGAAGGAAAGAUGUAACAUGGAACAGCAUUAAAGCUCAGUAUUACUAUAUGUGGGUAAUUAUGAUCACCCCAGCAUUCUCGCUUGGAAUGCUUAAAGACAAUCUGUUCAACAGAGGAUUGAGCAUCA
B14: chr18:9954606:9954607:+_ENSG00000101558_ENST00000400000|hu_hu|FALSE|FALSE (ssRNA)
RNA: B11 RNA with C24A, A26C, U27A, C30U, C36A, A37G, A41U, A129G
B15: 104554200_104554320_324_3pUTR_ENSMUSG00000032621_ENSMUST00000074616|mouse|control|control (ssRNA)
RNA: GGGAGUUCUACAGUCCGACGAUCAUCAGAUCCAUACAAAGAAACAAAUAAGAAGAACAUAAGGCUUUCCUUUUAUCCUGCUCUAUUAGGAAAAAUAAAAGUGAGCAAAACUUCAAAGACUAACAAUCUCAUUAAUGGAACAUUCAACAGAGGAUUGAGCAUCA
B16: chr9:42776432:42776433:-_ENSMUSG00000059495_ENSMUST00000165665|mus_hu|FALSE|FALSE (ssRNA)
RNA: GGGAGUUCUACAGUCCGACGAUCUAACAAAUUUAUAGUCAAGAAAAUAAAAUUUGCUUUCCUCUCCCACCCAAAUCCCAACCCUCAAUAGAAAAGACGACAAUGGAAGAAAACACACCCAUUUUCAAGUGCCUGCUAUUUAGUCAACAGAGGAUUGAGCAUCA
B17: chr3:57569730:57569731:-_ENSG00000168374_ENST00000303436|hu_mus|FALSE|FALSE (ssRNA)
RNA: GGGAGUUCUACAGUCCGACGAUCAUAUUCUACUGUUUCCACAUUAAAACCAAUGGUAGGAAUGGUGGUGACUAUUUCCCCUAAUUUCAGUUUAUACAGAAUUGUCGUCUUGCCAGCAGCAUCCAAUCCAACCAUCAAAAUGCGCAACAGAGGAUUGAGCAUCA
B18: chr3:75345182:75345183:-_ENSMUSG00000027835_ENSMUST00000161137|mus_hu|FALSE|FALSE (ssRNA)
RNA: GGGAGUUCUACAGUCCGACGAUCAUGUGGUCUCAGCUUCAUUCUUCAUCUCUUCCAUUGUCAUCCUCAUUCAAAAGCCAACUACAGUUGAAAAAGCAGUGCUAAAAUGCAGAGGAAUCUUCAUUCACUGCAAUAUUUCUUCUCCAACAGAGGAUUGAGCAUCA
B19: chr19:16212804:16212805:+_ENSG00000167460_ENST00000300933|hu_mus|hu_hu_hu_mus_False|8_78 (ssRNA)
RNA: GGGAGUUCUACAGUCCGACGAUCAACAAUUCUGGAGUGAAGGAAAGAUGUAACAUGCAAUUAAUUAAAAGCUCAGUCAGAAGGCACAUGGGCAACAAUGAUCACCCCAGCAUUCUCGCUUGGAAUGUGCUUGAGAAAUCUGUUCAACAGAGGAUUGAGCAUCA

Molecular target: T1, UNK ZnF1-3 (human, UniProt Q9C0B0 31-174)
T1 sequence: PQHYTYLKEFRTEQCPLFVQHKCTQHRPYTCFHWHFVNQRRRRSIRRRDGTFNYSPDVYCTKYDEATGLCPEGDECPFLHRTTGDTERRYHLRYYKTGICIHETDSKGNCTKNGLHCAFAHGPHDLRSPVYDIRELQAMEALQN
Assay: nsRBNS (natural sequence RNA bind-n-seq); RBNS binding buffer (assumed for nsRBNS): 25 mM Tris pH 7.5, 150 mM KCl, 3 mM MgCl2, 0.01% Triton X-100, 500 ug/ml BSA, 20 U/ml SUPERase-In, 4 C; UNK is unkempt and MSI1 is Musashi-1; names of the RNAs are library labels; protein concentration not given here; high values mean tight binding

| Binder | binding signal [enrichment R] |
| --- | --- |
| B1 | 0.353 |
| B2 | 0.756 |
| B3 | 0.604 |
| B4 | 0.479 |
| B5 | 0.731 |
| B6 | 1.2 |
| B7 | 0.982 |
| B8 | 0.927 |
| B9 | 4.55 |
| B10 | 3.79 |
| B11 | 4.49 |
| B12 | 1.16 |
| B13 | 0.913 |
| B14 | 3.36 |
| B15 | 0.765 |
| B16 | 4.14 |
| B17 | 0.905 |
| B18 | 1.23 |
| B19 | 1.42 |
